Among the test systems are HCT-15 colon; HT29 colon; SNB-75 CNS; SNB-19 CNS; U251 CNS; PC-3 prostate; SK-MEL-5 melanoma; UACC-62 melanoma; LOX IMVI melanoma; SK-MEL-28 melanoma; SK-MEL-2 melanoma; EKVX NSCLC; SN12C renal; UO-31 renal; TK-10 renal; ACHN renal; CAKI-1 renal; A498 renal; CCRF-CEM leukemia; MOLT-4 leukemia.
What all share (test): NCI-60 one-dose screen, 48 h (100 = growth as untreated, 0 = no growth, -100 = all killed)
Conditions in all cases: 10 µM

This is part of a sample that, as a whole, favours compounds with a hit. Of some 83,000 tested, about 20% had one in any assay.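 The test compound was applied at a single concentration to cells in 96-well plates for 48 hours, and percent growth was recorded.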 Values without a mark were called inactive. Calls of active or inactive are those of the source. The calls were made as follows: active = growth percent below 10; inactive = the rest.

Our source for the growth values is PubChem BioAssay (NCI).

On to `COc1ccc(-c2cc(C(=O)N=Nc3c(O)[nH]c4ccc(F)cc34)c3ccccc3n2)cc1`, for which the growth was 21.5% in the experiment on HCT-15 colon; 61.9% with HT29 colon; 84.6% in the experiment on SNB-75 CNS; 44.1% in the experiment with SNB-19 CNS; 7.34% (active) in the experiment on U251 CNS; 76.6% in the experiment with PC-3 prostate. Further, the growth was 72.4% with SK-MEL-5 melanoma; 81.4% with UACC-62 melanoma; 24.1% in the experiment on LOX IMVI melanoma; 81.1% with SK-MEL-28 melanoma; 128% in the experiment with SK-MEL-2 melanoma; 86.4% in the experiment with EKVX NSCLC. Moreover, the growth with SN12C renal is 65.5%; in the experiment on UO-31 renal, 67.6%; with TK-10 renal it was 120%; in the experiment with ACHN renal, 68.1%; in the experiment on CAKI-1 renal, 87.8%; in the experiment with A498 renal, 128%. For the same compound, the growth with CCRF-CEM leukemia was 44.2%; in the experiment on MOLT-4 leukemia it was 21.9%.
Turning to `O=c1[nH]c2ccc(Cl)cc2cc1CSc1ccc(Nc2nccc(-c3ccc(Cl)cc3)n2)cc1`, the growth in the experiment with HCT-15 colon is 16.3%; with HT29 colon, 44.9%; in the experiment with SNB-75 CNS it was 101%; in the experiment on SNB-19 CNS, 77.5%; in the experiment with U251 CNS, 21%; with PC-3 prostate it was 34.4%. Moreover, the growth in the experiment with SK-MEL-5 melanoma is 97%; in the experiment with UACC-62 melanoma, 100%; in the experiment on LOX IMVI melanoma it was 35.8%; in the experiment on SK-MEL-28 melanoma it was 98.7%; in the experiment on SK-MEL-2 melanoma, 99.2%; in the experiment on EKVX NSCLC, 82%. In addition, the growth is 72.9% with SN12C renal; 90% in the experiment with UO-31 renal; 36.4% in the experiment with TK-10 renal; 83.5% in the experiment with ACHN renal; 84.9% in the experiment with CAKI-1 renal; 118% in the experiment on A498 renal. Moreover, the growth in the experiment on CCRF-CEM leukemia is 74.8%; in the experiment on MOLT-4 leukemia it was 46.4%.
Take `O=C(Nc1cccc([N+](=O)[O-])c1)Nc1cccc([N+](=O)[O-])c1`: the growth in the experiment with HCT-15 colon was 62.7%; in the experiment with HT29 colon it was 87.3%; in the experiment on SNB-75 CNS, 90.5%; with SNB-19 CNS it was 81.7%; with U251 CNS, 88.7%; with PC-3 prostate, 52%. Moreover, the growth is 69.6% in the experiment with SK-MEL-5 melanoma; 68.5% in the experiment on UACC-62 melanoma; 87.7% in the experiment on LOX IMVI melanoma; 88.7% with SK-MEL-28 melanoma; 91.1% in the experiment with SK-MEL-2 melanoma; 77.1% with EKVX NSCLC. The growth is 82.4% with SN12C renal; 63.9% in the experiment with UO-31 renal; 84.2% in the experiment on TK-10 renal; 84.8% in the experiment on ACHN renal; 83.7% in the experiment with CAKI-1 renal; 94.4% in the experiment on A498 renal. Besides, the growth in the experiment with CCRF-CEM leukemia is 69.7%; with MOLT-4 leukemia it was 76.4%.
As to `Cc1noc2c(Cc3ccccc3)nn(CC(=O)N/N=C/c3ccc(F)cc3)c(=O)c12`, the growth is 94.1% in the experiment on HCT-15 colon; 94.8% in the experiment on HT29 colon; 9.02% (active) in the experiment with SNB-75 CNS; 32.4% with SNB-19 CNS; 42.8% in the experiment on U251 CNS; 65.6% in the experiment with PC-3 prostate. For the same compound, the growth is 76% in the experiment on SK-MEL-5 melanoma; 94% in the experiment with UACC-62 melanoma; 36.3% in the experiment on LOX IMVI melanoma; 90.4% in the experiment with SK-MEL-28 melanoma; 73.7% with SK-MEL-2 melanoma; 70.8% in the experiment on EKVX NSCLC. Moreover, the growth with SN12C renal is 25.6%; in the experiment on UO-31 renal, 5.87% (active); with TK-10 renal, 59.2%; in the experiment on ACHN renal, 9.34% (active); in the experiment on CAKI-1 renal, 33.2%; in the experiment with A498 renal, -20% (active). The growth with CCRF-CEM leukemia is 100%; in the experiment on MOLT-4 leukemia it was 106%.
With `O=C(CNc1nc(-c2ccccc2)cs1)Nc1ccc([N+](=O)[O-])cc1Cl`, the growth in the experiment on HCT-15 colon is 1.43% (active); in the experiment on HT29 colon it was 34.8%; in the experiment with SNB-75 CNS, 82.3%; with SNB-19 CNS, 43.8%; in the experiment on U251 CNS, 15.8%; with PC-3 prostate, 38.2%. The growth in the experiment with SK-MEL-5 melanoma was 8.63% (active); with UACC-62 melanoma, 20.5%; in the experiment on LOX IMVI melanoma, -11.1% (active); in the experiment on SK-MEL-28 melanoma, 62.1%; with SK-MEL-2 melanoma, 20.1%; in the experiment on EKVX NSCLC it was 18.5%. Moreover, the growth in the experiment with SN12C renal was 13.4%; in the experiment with UO-31 renal it was 25.5%; with TK-10 renal it was 52.9%; with ACHN renal, 38.8%; in the experiment on CAKI-1 renal, 44.9%; in the experiment on A498 renal, 55%. For the same compound, the values for the growth with CCRF-CEM leukemia and in the experiment with MOLT-4 leukemia were 15.3% and 11%, respectively.
For `O=C(N/N=C/c1ccc(-c2cccc([N+](=O)[O-])c2)o1)c1[nH]c2ccc(Br)cc2c1-c1ccccc1`, the growth in the experiment with HCT-15 colon is 0.278% (active); in the experiment with HT29 colon, -44.9% (active); in the experiment with SNB-75 CNS it was 83.1%; in the experiment on SNB-19 CNS it was 32.9%; in the experiment on U251 CNS it was 9.05% (active); in the experiment on PC-3 prostate, 18.8%. In addition, the growth was -20.7% (active) with SK-MEL-5 melanoma; 33% in the experiment on UACC-62 melanoma; 7.19% (active) with LOX IMVI melanoma; 57.7% with SK-MEL-28 melanoma; 22.8% with SK-MEL-2 melanoma; 54.4% in the experiment with EKVX NSCLC. For the same compound, the growth is 3.81% (active) in the experiment with SN12C renal; 38.9% in the experiment with UO-31 renal; 40.4% in the experiment with TK-10 renal; 22.9% in the experiment with ACHN renal; 21.4% with CAKI-1 renal; 77.9% with A498 renal. Also, the growth was -2.99% (active) in the experiment with CCRF-CEM leukemia and 4.53% (active) in the experiment on MOLT-4 leukemia.
With `O=C(Nc1ccc(I)cc1F)c1cc(-c2ccc(F)cc2F)ccc1O`, the growth was 5.34% (active) with HCT-15 colon; 17% in the experiment with HT29 colon; -23.7% (active) in the experiment on SNB-75 CNS; 11.3% in the experiment with SNB-19 CNS; 4.61% (active) in the experiment with U251 CNS; 2.22% (active) in the experiment with PC-3 prostate. Besides, the growth was -75.3% (active) in the experiment with SK-MEL-5 melanoma; -14.4% (active) with UACC-62 melanoma; 6.5% (active) with LOX IMVI melanoma; 4.38% (active) in the experiment with SK-MEL-28 melanoma; -39.9% (active) in the experiment with SK-MEL-2 melanoma; 0.815% (active) in the experiment with EKVX NSCLC. For the same compound, the growth was -4.86% (active) with SN12C renal; -0.556% (active) in the experiment on UO-31 renal; 19.9% with TK-10 renal; -5.83% (active) in the experiment on ACHN renal; -21% (active) in the experiment with CAKI-1 renal; -21.3% (active) with A498 renal. The growth in the experiment with CCRF-CEM leukemia is 7.55% (active); in the experiment with MOLT-4 leukemia it was -0.655% (active).
Turning to `COc1ccc(CN2[C@H](C(=O)NCc3ccc(C(=O)NO)cc3)Cc3c([nH]c4ccccc34)[C@H]2C2CC2)cc1`, the growth was 44.4% with HCT-15 colon; 39.7% in the experiment with HT29 colon; 74.5% in the experiment with SNB-75 CNS; 63.4% in the experiment with SNB-19 CNS; 47.9% with U251 CNS; 54.6% in the experiment on PC-3 prostate. Further, the growth in the experiment on SK-MEL-5 melanoma was 67.3%; in the experiment on UACC-62 melanoma it was 20.9%; in the experiment with LOX IMVI melanoma it was 35.1%; in the experiment on SK-MEL-28 melanoma it was 43.7%; with SK-MEL-2 melanoma, 44.9%; with EKVX NSCLC it was 51.6%. Moreover, the growth in the experiment on SN12C renal is 70.5%; in the experiment with UO-31 renal, 66.4%; in the experiment with TK-10 renal, 53.2%; in the experiment on ACHN renal it was 76.4%; in the experiment on CAKI-1 renal it was 72.3%; in the experiment with A498 renal, 65%. Further, the growth with CCRF-CEM leukemia was 28.8%; with MOLT-4 leukemia, 26.6%.
